Experimental findings from PubChem BioAssay AID2685 (National Center for Advancing Translational Sciences (NCATS), 2010) are described below.

The whole screen tested about 320,000 compounds, of which about 2,100 (0.66%) were called active. Another 53% or so got no clear call; they are omitted. Calls come from the whole dose curve; as a rule, active = well fitted inhibition curve with a large enough effect in the signal ratio, with a control signal flat (not every such curve was filed as active); inconclusive = small, poorly fitted or top-dose-only effect, or effect the other way, or a change in a side signal; inactive = flat fitted curve, though single readings scatter; the % refers to the signal ratio. Many of the other results were omitted from the sample, so actives are more common in it than they were.
Potency is the fitted concentration of half-maximal effect.

The assay can be described thus: qHTS Assay for Lipid Storage Modulators in Drosophila S3 Cells.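 For cell number change: cells counted by Cell Tracker Red CMTPX staining in the red channel.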 For lipid storage change, negative = inhibition: % is set by controls: 0 for no effect and ±100 for the full control effect. The following applies: BODIPY lipid droplet fluorescence, 18-24 h, cells fed with added oleic acid; cell number change: measured here: cell count max response; series mostly up to 46.1 µM; lipid storage change, negative = inhibition: at the top concentration. In outline:
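Drosophila S3 cells loaded with oleic acid (400 uM, as added) and compounds at several concentrations; lipid droplets imaged by 488-nm laser-scanning cytometry, 500–530 nm intensity and object ratio to cell channel. Percent activity normalized to 20 uM Triacsin C.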
In general terms: In qHTS, concentration-response curves come from the screen itself.
With `COC(=O)c1cc(OC)c(OC)cc1NCC(=O)Nc1ccc(C)cc1`, the “lipid storage change, negative = inhibition” value was 4.61% (inactive) and the cell number change was -5.98%. Turning to `COC(=O)c1c(NC(=O)CC2Nc3ccccc3NC2=O)sc(C)c1C` (configuration not stated), the outcome was inactive and the cell number change was 18.7%. On to `CCOC(=O)CNC(=O)CSc1nnc(-c2ccco2)n1Cc1ccco1`, for which the “lipid storage change, negative = inhibition” value was 13.7% (inactive) and the cell number change was determined as -21.7%. As to `COc1ccc(N(C(=O)Cc2cccs2)C(C(=O)NC2CCCC2)c2ccncc2)cc1OC` (configuration not stated), the compound was classed as inactive and the cell number change amounted to 16.1%. Regarding `Cc1ccc(S(=O)(=O)NCc2ccccc2)cc1C(=O)N1CCCCCCC1`, the “lipid storage change, negative = inhibition” value was -14.6% (inactive) and the cell number change was -10.2%.

On to `CCCCNC(=O)C1CCN(S(=O)(=O)c2cnc[nH]2)CC1`, for which the Potency was 18.4 µM (active) and the cell number change was -1.76%. Regarding `O=C1/C(=C/c2cccs2)Cc2ccccc21`, the “lipid storage change, negative = inhibition” value was 2.15% (inactive) and the cell number change is 20.5%. On to `COc1ccc(/C=C/C(=O)c2ccc(Cl)cc2)c(OC)c1`, for which the “lipid storage change, negative = inhibition” value was -3.9% (inactive) and the cell number change is -5.6%. On the same counts, the results for `O=C(OCc1ccc(Cl)c(Cl)c1)c1ccc[nH]1` are -19.8% (inactive) and 0.855%. `Cc1cccc(/C=N/NC(=O)c2cc(Br)ccc2O)n1`: the “lipid storage change, negative = inhibition” value is 6.34% (inactive) and the cell number change amounted to 0.985%. Consider `CCCCc1c(O)nc(SCC(=O)Nc2cccc3ccccc23)n(-c2ccccc2OC)c1=O`, for which the Potency was 20.6 µM (active) and the cell number change was 14.5%. Take `COc1ccc(NC2CCCN(C(=O)CCN3CCCC3=O)C2)cc1` (configuration not stated): the “lipid storage change, negative = inhibition” value was 8.07% (inactive) and the cell number change was 24.3%.

As to `Cc1ccc(C)c(N(CC(=O)NC2CCCCC2)C(=O)c2snc(C(N)=O)c2N)c1`, the call was inactive and the cell number change is -26.2%. As to `CC(=O)c1cccc(NC(=O)c2ccc(C(=O)Nc3cccc(C(C)=O)c3)nc2)c1`, the “lipid storage change, negative = inhibition” value was -11.2% (inactive) and the cell number change was determined as 0.877%. With `Cc1cc(C(=O)NC2CCCc3c2cnn3-c2cccc(C)c2C)n(C)n1` (configuration not stated), the Potency was 0.92 µM (active) and the cell number change is 5.94%.

Turning to `COc1cnc(-c2ccccc2)nc1Sc1ccccc1`, the “lipid storage change, negative = inhibition” value is 9.35% (inactive) and the cell number change was 14.5%.

Regarding `CCOC(=O)c1sc(NC(C)=O)nc1C`, the outcome was inactive. As for `O=C(Nc1ccc(C2CC2(Cl)Cl)cc1)c1ccccc1Br` (configuration not stated), the “lipid storage change, negative = inhibition” value is 20.5% (inactive) and the cell number change was 13.5%. Turning to `O=C(N/N=C/c1ccccn1)c1cc(-c2ccncc2)nc2ccccc12`, the “lipid storage change, negative = inhibition” value was 24.3% (inactive) and the cell number change is 0.674%. On to `Cc1ccc(C)c(NC(=O)C2CCCN2S(=O)(=O)c2ccc3c(c2)n(C)c(=O)c(=O)n3C)c1` (configuration not stated), for which the “lipid storage change, negative = inhibition” value was 1.75% (inactive) and the cell number change is 7.23%. As to `CC(C)(C)NC(=O)/C=C/c1cccc(C(F)(F)F)c1`, the “lipid storage change, negative = inhibition” value was 23.9% (inactive) and the cell number change was found to be -3.06%. Take `Cc1c(C(=O)O)oc2ccc(S(=O)(=O)N3CC(C)CC(C)C3)cc12` (configuration not stated): the “lipid storage change, negative = inhibition” value was 8.14% (inactive) and the cell number change is 24.2%.

Regarding `COc1ccc(OC)c(-c2cc(C(=O)N3CCN(c4ncccn4)CC3)c3ccccc3n2)c1`, the “lipid storage change, negative = inhibition” value is -3.95% (inactive) and the cell number change is -4.49%. As to `COc1ccc(CNC(=O)c2noc(C(C)C)c2[N+](=O)[O-])cc1`, the “lipid storage change, negative = inhibition” value was -2.76% (inactive) and the cell number change was 2.44%. On to `COc1cccc(NC(=O)c2oc3ccc(S(=O)(=O)N4CCOCC4)cc3c2C)c1`, for which the “lipid storage change, negative = inhibition” value was 5.07% (inactive) and the cell number change was 4.15%.

Take `O=C1/C(=C\c2cccs2)Sc2ccc3ccccc3c21`: the Potency is 16.4 µM (active) and the cell number change was -14.8%.

On to `O=C(NC1CCSC1=O)c1ccc(Cl)cc1` (configuration not stated), for which the “lipid storage change, negative = inhibition” value is -0.574% (inactive) and the cell number change is 12%. For `Clc1cccc(NC2=NCCC2)c1`, the Potency is 25.9 µM (active) and the cell number change is -7.84%. With `CCOC(=O)COc1nc2c(c(-c3ccco3)c1C#N)CCc1ccccc1-2`, the “lipid storage change, negative = inhibition” value is 2.63% (inactive) and the cell number change is 3.1%.

`CC(CNC(=O)CCC(=O)N1CCOc2ccc(Cl)cc21)c1ccccc1` (configuration not stated): the Potency was 0.92 µM (active) and the cell number change was -20.2%. As to `CC(C)Oc1cccc(C(=O)N2CCCC2)c1`, the “lipid storage change, negative = inhibition” value was -2.89% (inactive) and the cell number change turned out to be 0.879%. On to `CCOc1ccc(NS(=O)(=O)c2ccc(C(=O)N3CC(C)OC(C)C3)cc2)cc1` (configuration not stated), for which the Potency is 25.9 µM (active) and the cell number change was -12.2%.

Regarding `COc1ccccc1OCC(=O)Nc1ccc(N2CCOCC2)cc1N1CCOCC1`, the “lipid storage change, negative = inhibition” value was -21.3% (inactive) and the cell number change is 2.71%. As for `O=C(Nc1cc(C(=O)N2CCN(c3ccccc3O)CC2)ccc1Cl)c1cccs1`, the “lipid storage change, negative = inhibition” value is 0.607% (inactive) and the cell number change was 5.21%. Consider `N#Cc1c(N)nc2c(c1-c1ccc(F)cc1)c(=O)nc1sccn12`, for which the call was inactive.

For the compound `Cc1c(C(=O)N2CCN(C(=O)c3ccccc3)CC2)oc2ccc(F)cc12`, the Potency was 1.84 µM (active) and the cell number change is -15.5%. On to `CCCCn1c(=O)[nH]c(=O)c2c1nc(Cn1ncc(Cl)c(Cl)c1=O)n2CCC`, for which the Potency is 9.2 µM (active) and the cell number change is -17.5%. On to `O=C(Cn1cc([N+](=O)[O-])cn1)Nc1nccs1`, for which the “lipid storage change, negative = inhibition” value was 3.37% (inactive) and the cell number change amounted to 10.2%. As to `Cc1ccccc1NC(=O)c1cccc(C(=O)Nc2ccccc2C)n1`, the Potency is 8.2 µM (active) and the cell number change was -25.7%. In the case of `COc1ccc(N2CCN(CC(O)COc3cc(C)ccc3C)CC2)cc1` (configuration not stated), the call was inactive and the cell number change was -17%.

For `CCOC(=O)CSc1nc(Cc2ccccc2)nc2ccccc12`, the outcome was inactive. In the case of `O=C(O)c1ccc2c(c1)C(=O)N(c1ncccn1)C2=O`, the “lipid storage change, negative = inhibition” value is 2.95% (inactive) and the cell number change came out at -0.987%. For the compound `CN(C)c1ccc(C=NCCC2(O)CCOC(C)(C)C2)cc1` (configuration not stated), the “lipid storage change, negative = inhibition” value is 6.27% (inactive) and the cell number change was 2.42%. Regarding `COc1ccc(CNC(C)C23CC4CC(CC(C4)C2)C3)c(OC)c1OC` (configuration not stated), the result was inactive and the cell number change is 0.296%. As for `COc1ccc(/C=C2/Sc3ccc(C(=O)N4CCc5ccccc5C4)cc3NC2=O)cc1`, the “lipid storage change, negative = inhibition” value is 13.9% (inactive) and the cell number change was 0.0626%.
